This note sets out measurements from PubChem BioAssay.

In test [1] the test system is Human papillomavirus type 1a protein E7 (residues 44-93). The test is described as follows: small molecules binding HPV E7 44-93 – biochemical, small-molecule microarray, residues 44-93, 635 nm fluorescence, primary screen (AID 1108).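 Also: E7 fragment applied at 1 µg/mL in TBST for 1 h at 4 C; score combines spot fluorescence with its signal to noise ratio.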 The settings on record: fluorescence 635 nm, higher = more signal.
Test [2] is described as follows: hepatitis C replication reporter changes, two-sided – Huh7 cells, luciferase reporter, HCV replication inhibitor project, primary screen (AID 1109).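 Also: huh7 hepatoma cells harbouring a luciferase neomycin HCV replicon reporter; luciferase luminescence as measure of HCV replicon replication; test concentration not given here.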 The conditions noted are these: Huh7 HCV replicon luciferase reporter, 48 h; higher = more signal. Background: In a reporter assay the amount or activity of a reporter protein is the signal.
The target of test [3] is Left-right determination factor 2 (Homo sapiens) (UniProt O00292). Description: small molecules binding LEFTY2 protein – biochemical, small-molecule microarray, 635 nm fluorescence scan, primary screen (AID 1110). The conditions noted are these: higher = more signal.
Left-right determination factor 2 (Homo sapiens), sequence (O00292 whole entry, looked up): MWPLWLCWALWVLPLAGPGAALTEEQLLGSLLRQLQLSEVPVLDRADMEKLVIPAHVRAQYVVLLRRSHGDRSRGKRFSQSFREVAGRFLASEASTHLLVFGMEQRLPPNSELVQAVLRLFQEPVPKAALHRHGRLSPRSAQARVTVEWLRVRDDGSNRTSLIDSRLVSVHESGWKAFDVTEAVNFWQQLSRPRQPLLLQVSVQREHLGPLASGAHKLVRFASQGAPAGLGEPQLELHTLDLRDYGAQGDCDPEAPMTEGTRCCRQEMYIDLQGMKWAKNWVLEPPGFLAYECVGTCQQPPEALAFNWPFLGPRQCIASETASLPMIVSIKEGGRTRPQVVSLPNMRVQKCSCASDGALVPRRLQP
Test [4] has as its target Calmodulin-1 (Homo sapiens) (UniProt P0DP23). Description: small molecules binding calmodulin-1 with EGTA – biochemical, small-molecule microarray, Cy5-labelled CALM1, profiling panel (AID 1111).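 Also: labelled calmodulin applied in Tris saline Tween buffer holding calcium plus EGTA and DTT.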 The settings on record: Cy5-CALM1 binding fluorescence, higher = more signal.
The target is the same in test [5]. Description: small molecules binding Ca-loaded calmodulin-1 – biochemical, small-molecule microarray, Cy5-labelled CALM1, plus calcium, artefact control for SMM control-protein annotation, profiling panel (AID 1112).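 Also: score merges spot fluorescence with signal to noise from triplicate slides.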 The settings on record: Cy5-CALM1 binding fluorescence, higher = more signal.
Test [6] is described as follows: probe aWnt5a binding to arrayed compounds – biochemical, biotinylated probe, 635/667 nm fluorescence, primary screen (AID 1113).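 Also: score merges 667 nm fluorescence intensity with signal-to-noise per printed feature.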 The conditions noted are these: small-molecule microarray, higher = more signal.
A short description of test [7]: probe aShh binding to arrayed compounds – biochemical, biotinylated probe, 635/667 nm fluorescence, primary screen (AID 1114).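 Also: probe is biotin-labelled aShh protein from a stem cell growth factor screen; measures binding of labelled protein to compounds printed on the slide; score merges feature fluorescence at 667 nm with signal-to-noise.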 The settings on record: small-molecule microarray, higher = more signal.
The nature of test [8]: probe aNog binding to arrayed compounds – biochemical, biotinylated probe, 635/667 nm fluorescence, primary screen (AID 1115).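 Also: probe is biotinylated aNog protein used at 0.15 µg/mL for 1 h at 4 C; z-score combines 667 nm fluorescence of each spot with its signal to noise.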 The settings on record: small-molecule microarray, higher = more signal.
Test [9] deals with Torsin-1A-interacting protein 1 (Homo sapiens) (UniProt Q5JTV8). Description: compound microarray binding of lysate hLAP1 – cell lysate, small-molecule microarray, COS7 lysate, 635/667 nm fluorescence, primary screen (AID 1116). The conditions noted are these: 635 nm fluorescence, higher = more signal.
Torsin-1A-interacting protein 1 (Homo sapiens), sequence (Q5JTV8 whole entry, looked up): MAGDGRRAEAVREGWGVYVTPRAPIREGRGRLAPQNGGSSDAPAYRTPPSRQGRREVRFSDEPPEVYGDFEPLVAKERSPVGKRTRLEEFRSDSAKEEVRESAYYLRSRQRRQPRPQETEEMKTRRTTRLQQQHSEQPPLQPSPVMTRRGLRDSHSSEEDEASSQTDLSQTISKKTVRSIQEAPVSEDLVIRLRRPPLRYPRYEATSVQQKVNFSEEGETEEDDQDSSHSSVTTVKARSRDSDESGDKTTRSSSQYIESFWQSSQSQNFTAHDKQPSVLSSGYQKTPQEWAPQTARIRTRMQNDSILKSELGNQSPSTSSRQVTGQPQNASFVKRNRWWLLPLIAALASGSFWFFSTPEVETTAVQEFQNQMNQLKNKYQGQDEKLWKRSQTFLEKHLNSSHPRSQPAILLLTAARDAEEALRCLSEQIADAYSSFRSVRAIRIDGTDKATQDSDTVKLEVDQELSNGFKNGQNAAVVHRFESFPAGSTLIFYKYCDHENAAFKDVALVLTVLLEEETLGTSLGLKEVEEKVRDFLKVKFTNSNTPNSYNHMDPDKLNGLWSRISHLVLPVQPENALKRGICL
In test [10] the target is Alpha-bungarotoxin (Bungarus multicinctus) (UniProt P60615). Description: compounds binding labelled alpha-BTX control protein – biochemical, small-molecule microarray, Alexa647 label, 635/667 nm fluorescence, artefact control for SMM control protein annotation, profiling panel (AID 1117). The settings on record: alpha-BTX-A647 binding fluorescence, higher = more signal.
Alpha-bungarotoxin (Bungarus multicinctus), sequence (P60615 whole entry, looked up): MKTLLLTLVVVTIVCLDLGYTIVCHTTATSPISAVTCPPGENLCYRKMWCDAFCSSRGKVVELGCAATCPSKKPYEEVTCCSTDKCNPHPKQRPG
The next test deals with Albumin (Bos taurus) (UniProt P02769). The test is described as follows: compounds binding labelled BSA control protein – biochemical, small-molecule microarray, Alexa647 label, 635/667 nm fluorescence, artefact control for SMM control protein annotation, profiling panel (AID 1118).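 Also: score merges 667 nm emission intensity and signal-to-noise per printed compound spot.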 The conditions noted are these: BSA-A647 binding, fluorescence 635 nm, higher = more signal.
Albumin (Bos taurus), sequence (P02769 whole entry, looked up): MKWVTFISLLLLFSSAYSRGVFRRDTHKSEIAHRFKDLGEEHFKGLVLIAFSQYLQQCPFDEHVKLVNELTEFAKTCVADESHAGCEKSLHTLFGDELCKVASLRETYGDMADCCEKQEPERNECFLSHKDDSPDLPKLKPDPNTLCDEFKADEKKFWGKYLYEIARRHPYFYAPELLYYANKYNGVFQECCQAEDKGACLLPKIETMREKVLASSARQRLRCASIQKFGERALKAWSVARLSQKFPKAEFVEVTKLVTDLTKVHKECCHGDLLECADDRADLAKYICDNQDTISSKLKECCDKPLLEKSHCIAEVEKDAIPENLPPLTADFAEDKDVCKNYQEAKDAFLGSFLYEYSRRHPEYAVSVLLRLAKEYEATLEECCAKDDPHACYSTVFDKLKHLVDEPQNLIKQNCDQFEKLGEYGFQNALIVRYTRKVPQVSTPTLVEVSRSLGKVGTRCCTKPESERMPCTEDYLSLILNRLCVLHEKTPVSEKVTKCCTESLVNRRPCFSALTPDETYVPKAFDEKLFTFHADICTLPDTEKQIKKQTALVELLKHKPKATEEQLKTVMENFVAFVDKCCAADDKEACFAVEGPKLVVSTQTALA

Test [11] is described as follows: probe aXIP binding to arrayed compounds – biochemical, NeuroSMM set, 635/667 nm fluorescence, primary screen (AID 1119).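 Also: probe is the protein aXip251-270 applied at 1 µg/mL to compound-printed slides; binding of probe to printed compounds measured as 667 nm fluorescence plus signal to noise.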 The settings on record: small-molecule microarray, higher = more signal, called active from +8 up or from −8 down.
A short description of test [12]: probe aNOTCH3 binding on compound microarray – biochemical, small-molecule microarray, 635/667 nm fluorescence, primary screen (AID 1120).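 Also: probe is a biotin-tagged antibody raised against NOTCH3 rather than NOTCH3 protein; score merges spot fluorescence near 667 nm with spot signal to noise.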 The conditions noted are these: higher = more signal.
Test [13] is described as follows: probe aNOTCH2 binding on compound microarray – biochemical, small-molecule microarray, 635/667 nm fluorescence, primary screen (AID 1121).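 Also: score merges feature fluorescence read at 667 nm with its signal to noise.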 The conditions noted are these: higher = more signal.
For test [14], the target named is Carbonic anhydrase 2 (Homo sapiens) (UniProt P00918). The test is described as follows: compounds binding carbonic anhydrase 2 – biochemical, small-molecule microarray, Alexa647-labelled CAII, profiling panel (AID 1122). The settings on record: CAII-A647 binding fluorescence, higher = more signal.
Test [15] is described as follows: COS7 lysate on small-molecule microarray, probe aHis, 635 nm (AID 1123).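 Also: z-score combines 667nm fluorescence intensity with signal-to-noise per printed compound spot.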 The settings on record: COS7 cell lysate, fluorescence, higher = more signal.
Test [16] in a line: probe aLAP1 signal on lysate-treated microarray – cell lysate, small-molecule microarray, COS7 lysate, primary screen (AID 1124).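 Also: lysate comes from COS7 cells expressing LAP1 and is applied at 0.3 µg/mL; score merges spot fluorescence near 667 nm with signal-to-noise over triplicate slides.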 The conditions noted are these: probe aLAP1, fluorescence, higher = more signal.
A further test concerns Sam68 (KHDRBS1). The test is described as follows: compounds binding KHDRBS1 protein – biochemical, small-molecule microarray, 635 nm fluorescence, primary screen (AID 1125).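 Also: score merges 667 nm channel intensity with signal to noise over triplicate slides.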 The settings on record: higher = more signal.
For test [17], the system named is Chordin-like protein 2 (CHRDL2). The test is described as follows: compounds binding chordin-like 2 – biochemical, small-molecule microarray, 635 nm fluorescence, primary screen (AID 1126).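 Also: printed compound slides probed with Chrdl2 protein at 4 µg/mL for 1 h at 4 C; score merges 667 nm emission intensity with signal to noise over three replicate slides.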 The settings on record: fluorescence 635 nm, higher = more signal.
Test [18] deals with Concanavalin-A (Canavalia ensiformis) (UniProt P02866). Description: compounds binding concanavalin A lectin – biochemical, small-molecule microarray, Alexa647 label, 635 nm, artefact control for SMM control protein annotation, primary screen (AID 1127).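 Also: z combines 667 nm emission intensity with signal-to-noise across three replicate slides.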 The conditions noted are these: ConA-A647 binding fluorescence, higher = more signal.
Concanavalin-A (Canavalia ensiformis), sequence (P02866 whole entry, looked up): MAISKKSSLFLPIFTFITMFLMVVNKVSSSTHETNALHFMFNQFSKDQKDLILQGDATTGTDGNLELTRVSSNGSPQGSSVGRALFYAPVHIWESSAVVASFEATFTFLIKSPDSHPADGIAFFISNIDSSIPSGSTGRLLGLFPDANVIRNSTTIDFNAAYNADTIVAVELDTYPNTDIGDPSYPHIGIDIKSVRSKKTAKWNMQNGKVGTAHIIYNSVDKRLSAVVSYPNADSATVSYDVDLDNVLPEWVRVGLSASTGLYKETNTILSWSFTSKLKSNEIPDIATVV

Active and inactive are the calls of the source.

On to `CN(C)CCCC[C@@H]1NC(=O)[C@H]2C[C@@H](C(=O)O)[C@@H](c3cccc(OCCO)c3)N2C1=O`, for which the composite z-score in test [1] was -0.226; in test [3] it was 0.494; in test [4] it was -0.526; in test [5], 0.16; in test [6] it was 0.0495; in test [7], 0.0611. Moreover, the composite z-score in test [8] was 0.25; in test [9], 0.633; in [10], 1.47; with Albumin (Bos taurus) it was -0.468; in test [12] it was 0.601; in [13], 0.124. The composite z-score in test [14] turned out to be 0.816; in test [15], 0.699; in test [16] it was 0.0206; with Sam68 (KHDRBS1), 0.524; in test [17], 0.941; in test [18], 0.931. The same molecule displayed a z-score in test [2] of 4.23. Moreover, the composite Z-score in test [11] is 0.666 (inactive).
Regarding `CO[C@H]1O[C@H](CO)[C@@H](OC(=O)Nc2ccc(C(F)(F)F)cc2)[C@H](OC(=O)Nc2ccccc2-c2ccccc2)[C@H]1OC(=O)Nc1ccccc1-c1ccccc1`, the composite z-score is 1.47 in [1]; 0.24 in test [3]; 1.59 in [4]; -0.135 in test [5]; -0.0445 in test [6]; 0.0121 in [7]. The composite z-score is -0.136 in [8]; 0.731 in test [9]; 1.36 in [10]; -0.792 in the test with Albumin (Bos taurus); 0.144 in test [12]; -0.0406 in test [13]. The composite z-score in test [14] was 0.693; in [15], 2.22; in [16], -0.244; with Sam68 (KHDRBS1), 1.3; in test [17], -0.0407; in test [18], 1.2. In [2], this molecule displayed a z-score of -3.83. The composite Z-score in test [11] is 0.259 (inactive).
As for `CN(C)CCCNC(=O)[C@@H]1c2ccccc2C(=O)N(C2Cc3ccccc3C2)[C@H]1c1ccc(CO)cc1`, the composite z-score in test [1] was 1.1; in [3] it was -0.625; in [4], -0.0693; in test [5], -0.875; in test [6] it was 0.0436; in test [7] it was 0.0766. The composite z-score in test [8] is 0.467; in [9] it was 0.814; in test [10], 0.438; with Albumin (Bos taurus), 0.274; in test [12], -0.45; in [13] it was 0.197. Besides, the composite z-score in test [14] is 0.505; in [15], 0.132; in test [16], 0.682; in the test on Sam68 (KHDRBS1), 1.3; in test [17], -0.0701; in [18] it was 0.491. For the same molecule, in test [2], the z-score was -1.9. In addition, the composite Z-score in test [11] was 0.0516 (inactive).
For `CC(=O)c1ccc(C(O)C2C=CC3C(=O)NC(=O)C3N2Nc2ccc(Cl)cc2Cl)cc1` (stereo not given), the composite z-score was 0.18 in test [1]; -0.16 in [3]; 0.594 in test [4]; 0.468 in test [5]; -0.0161 in test [6]; 0.522 in test [7]. Besides, the composite z-score in test [8] was 1.25; in test [9] it was 0.0338; in test [10], 0.186; in the test with Albumin (Bos taurus) it was 0.843; in test [12] it was -0.0151; in test [13], -0.0097. Moreover, the composite z-score in [14] is 0.759; in test [15] it was 2.15; in test [16], -0.227; in the test on Sam68 (KHDRBS1) it was -0.0077; in test [17] it was 0.0823; in [18], -0.185. In test [2], the z-score was -0.38. In test [11], the composite Z-score is 0.0186 (inactive).
With `Cc1ccc(S[C@]2(C(=O)NCC(F)(F)F)CC(=O)N(C3CCCCC3)[C@@H]2c2ccc(CO)cc2)cc1`, the composite z-score was 0.82 in [1]; -0.431 in test [3]; 1.26 in [4]; 0.27 in test [5]; -0.1 in test [6]; 0.0875 in test [7]. Moreover, the composite z-score is -0.546 in [8]; -0.163 in [9]; 0.28 in test [10]; 0.344 with Albumin (Bos taurus); -0.161 in test [12]; -0.11 in test [13]. Moreover, the composite z-score is 0.702 in test [14]; 2 in test [15]; 0.298 in [16]; 0.626 in the test on Sam68 (KHDRBS1); -0.339 in test [17]; -0.123 in test [18]. This molecule also came in with a z-score in test [2] of -0.759. In addition, the composite Z-score in test [11] is 0.399 (inactive).
For the molecule `CCCCCN1CC=CC23O[C@@H]4C=CCOC(=O)[C@@H]4[C@H]2C(=O)N(CCCCCO)[C@@H]3C1=O` (stereo not given in full), the composite z-score is -0.678 in [1]; -1.19 in test [3]; -0.511 in test [4]; -0.177 in test [5]; -0.209 in [6]; -0.0035 in test [7]. Further, the composite z-score in [8] is -0.223; in test [9], 0.229; in test [10] it was -0.724; with Albumin (Bos taurus), 0.994; in test [12] it was -0.137; in [13], -0.146. Further, the composite z-score in test [14] was 0.854; in [15], 0.263; in test [16], 0.0344; in the test with Sam68 (KHDRBS1), -0.172; in test [17] it was -1.31; in test [18] it was -0.56. For the same molecule, the z-score in [2] is -0.0591. For the same molecule, the composite Z-score in [11] is 0.358 (inactive).
